Drawing on PubChem BioAssay AID1347170 (National Center for Advancing Translational Sciences (NCATS), 2019), this text covers outcome for nine compounds.

Results filed as inconclusive are left out. Active and inactive are the calls of the source. Calls come from the whole dose curve; as a rule, active = well fitted cell-killing curve with a large enough effect; inconclusive = small, poorly fitted or top-dose-only effect, or another doubt; inactive = flat fitted curve, though single readings scatter.

This assay can be described thus: Vero cells viability counterscreen for qRT-PCR qHTS assay of selected Zika virus inhibitors. From the text:
Assay Submitters (PI): Avindra Nath, Ph.D., National Institute of Neurological Disorders and Stroke (NINDS), Bethesda, MD Radhakrishnan Padmanabhan, Ph.D., Georgetown University (GU), Washington D.C. Zika Virus causes congenital defects, including microcephaly and is associated with Guillain-Barre syndrome, eningoencephalitis and myelitis in infected adult. […] Using a target-based approach, we hope to establish a screening paradigm to uncover novel, cell-active NS2B-NS3 protease (Zika Virus) specific inhibitors from NCATS' collection of small molecules using qHTS. […] Four assay panel was created to identify potential Zika Virus inhibitors. Namely, (1) GU unlinked NS2B-NS3 AMC tagged protease qHTS, (2) GU unlinked NS2B-NS3 Rhodamine tagged protease qHTS, (3) NINDS linked NS2B-NS3 AMC tagged protease qHTS, (4) NINDS linked NS2B-NS3 Rhodamine tagged protease qHTS. Inhibitors of the Zika virus primary screens are confirmed using qRT-PCR secondary assays, mCherry orthogonal assay, and Vero cells viability counterscreen. Cytotoxic compounds identified in the Vero cell viability counterscreen were excluded from the list of potential Zika virus inhibitors. Early Translation Branch (ETB) National Center for Advancing Translational Sciences (NCATS), Rockville, MD National Institute of Health (NIH), Bethesda, Maryland
Vero Cell Viability Assay: Vero cell cytotoxicity was determined using a luminescent readout with CellTiter Glo reagent (Promega, Madison, WI), which is based on measuring the ATP content within cells. Briefly, 4 uL of Vero cells at 2.5 x 10^5 cells/mL in DMEM containing 4% FBS were dispensed into 1536-well solid bottom tissue treated white plate using a Multidrop Combi dispenser (Thermo Scientific). Plates were incubated at 37 degrees C, 95% humidity, and 5% CO2 overnight to allow for cell attachment. Compounds were dissolved in DMSO at different concentrations and transferred via pintool (Wako Automation), for a final concentration of 57 uM - 0.029 uM. Plates were again incubated for 24 hours, followed by a 2 uL addition of CellTiter Glo. Finally, plates were incubated for 30 minutes at 37 degrees C and 5% CO2 before being read on a ViewLux (Perkin Elmer) for luminescence.

With `CC(=O)c1c(O)c(C)c(O)c(Cc2c(O)c3c(c(C(=O)/C=C/c4ccccc4)c2O)OC(C)(C)C=C3)c1O`, the result was inactive.

For the compound `CN(C)[C@@H]1C(=O)C(C(N)=O)=C(O)[C@@]2(O)C(=O)C3=C(O)c4c(O)cccc4[C@@](C)(O)[C@H]3C[C@@H]12`, the call was inactive. The same measure for `Cc1cc(SCc2sc(-c3ccc(C(F)(F)F)c(F)c3)nc2C)ccc1OCC(=O)O`: “inactive”; for `O=C(Nc1ccc(Br)cc1)c1cc(Br)cc(Br)c1O`: “inactive”. The same measure for `O=C1OC(c2ccc(O)c(S(=O)(=O)O)c2)(c2ccc(O)c(S(=O)(=O)O)c2)c2c(Br)c(Br)c(Br)c(Br)c21`: “inactive”. In the case of `CN(C)[C@@H]1C(=O)C(C(N)=O)=C(O)[C@@]2(O)C(=O)C3=C(O)c4c(O)ccc(Cl)c4[C@@](C)(O)[C@H]3C[C@@H]12` it was “inactive”; in that of `Oc1c(Cl)c(Cl)c(Cl)c(Cl)c1Cl`, “inactive”. For the compound `C[C@]12CC[C@@H]3c4ccc(OC(=O)N(CCCl)CCCl)cc4CC[C@H]3[C@@H]1CC[C@@H]2O`, the compound was classed as inactive. The same measure for `CCCCCOc1cc2c(cc1-c1cc(/C=C/C(=O)O)ccc1O)C(C)(C)CCC2(C)C`: “inactive”.
